About 2,100 (0.66%) of roughly 320,000 compounds were called active. Inconclusive results (about 53%) are left out. Calls follow the shape of the dose curve; as a rule, active = well fitted inhibition curve with a large enough effect in the signal ratio, with a control signal flat (not every such curve was filed as active); inconclusive = small, poorly fitted or top-dose-only effect, or effect the other way, or a change in a side signal; inactive = flat fitted curve, though single readings scatter; the % refers to the signal ratio. The sample as a whole holds a higher share of actives than the screen did.

The results in this text go back to PubChem BioAssay AID2685 (National Center for Advancing Translational Sciences (NCATS), 2010).
Potency is read from the fitted curve at half-maximal effect.

This assay is described as follows: qHTS Assay for Lipid Storage Modulators in Drosophila S3 Cells.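 As to cell number change: cells counted by Cell Tracker Red CMTPX staining in the red channel.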 As to lipid storage change, negative = inhibition: % is scaled to controls: 0 for no effect and ±100 for the full control effect. To be noted: BODIPY lipid droplet fluorescence, 18-24 h, cells fed with added oleic acid; cell number change: measured here: cell count max response; series mostly up to 46.1 µM; lipid storage change, negative = inhibition: at the top concentration. An outline of the steps: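 Drosophila S3 cells loaded with oleic acid (400 uM, as added) and compounds at several concentrations; lipid droplets imaged by 488-nm laser-scanning cytometry, 500–530 nm intensity and object ratio to cell channel. Percent activity normalized to 20 uM Triacsin C.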
In the case of `CCN(CC)CCNc1nc2c(c(=O)n(C)c(=O)n2C)n1C/C=C(/C)Cl`, the “lipid storage change, negative = inhibition” value was -2.52% (inactive) and the cell number change was -1.05%. With `Cc1ccc(C(=O)C[n+]2cc(Br)cc(Br)c2)cc1[N+](=O)[O-]`, the “lipid storage change, negative = inhibition” value is 6.01% (inactive) and the cell number change is 11.3%. Regarding `Cc1ccccc1CSc1nnc(NC(=O)Cc2cccs2)s1`, the “lipid storage change, negative = inhibition” value was 18.3% (inactive) and the cell number change is 0.934%. On the same counts, the results for `COc1ccc(NC(=O)Nc2nnc(-c3cccs3)s2)cc1` are 10.9% (inactive) and -11.4%. As to `CCCCOc1ccc(-c2nnc(-c3cc[n+](C)cc3)o2)cc1`, the molecule was called inactive and the cell number change was 0.955%. On the same counts, the results for `COc1ccc(CNC(=O)c2cc(=O)c3cc(C)c(C)cc3o2)cc1` are “inactive” and 22.5%. Regarding `Cc1c(OCC(=O)NCCCN2CCCC2=O)ccc2c3c(c(=O)oc12)CCCC3`, the Potency was 8.2 µM (active) and the cell number change is -7.37%.

With `N#C/C(=C\c1c(N2CCCCCC2)nc2ccccn2c1=O)C(N)=O`, the “lipid storage change, negative = inhibition” value was 10.3% (inactive) and the cell number change is 22.6%. `COc1ccc(C(=O)N2CCN(c3ccccc3)CC2)cc1S(=O)(=O)N1CCOCC1`: the Potency was 3.26 µM (active) and the cell number change was 0.901%. Consider `O=C(Nc1cccc(NC(=O)c2ccco2)c1)c1ccc([N+](=O)[O-])cc1`, for which the “lipid storage change, negative = inhibition” value was 4.21% (inactive) and the cell number change was 3.56%. For `Nc1c(C(=O)NCC2CCCO2)sc2nc3c(c(-c4ccco4)c12)CC/C3=C\c1ccco1` (stereo not drawn), the Potency is 8.2 µM (active) and the cell number change is 3.45%. With `O=C(Nc1nc2ccc(F)cc2s1)c1ccc(N2CCCC2=O)cc1`, the “lipid storage change, negative = inhibition” value is -0.195% (inactive) and the cell number change was -14.4%. With `Cc1ccc(C(=O)N2CCC(Cc3ccccc3)CC2)cc1[N+](=O)[O-]`, the “lipid storage change, negative = inhibition” value was 14.3% (inactive) and the cell number change is 4.11%. With `Cc1c(N=C/C=C/c2ccccc2)cnn1C`, the “lipid storage change, negative = inhibition” value was -0.162% (inactive) and the cell number change came to 0.211%.

For `Cc1nc2ccccc2nc(C)c1=NO`, the molecule was called inactive and the cell number change amounted to 8.5%. As for `COc1cc(C(=O)NCC(=O)OCC(=O)Nc2ncc(Cl)cc2Cl)cc(OC)c1OC`, the outcome was inactive. Turning to `COc1ccc(C2CC(c3cccs3)=NN2C(=O)CSc2nc3ccccc3o2)cc1` (stereo not drawn), the Potency was 9.2 µM (active) and the cell number change is -8.56%. On the same counts, the results for `Oc1ccc(/C=N/NC2=NCCCCC2)cc1` are 9.2 µM (active) and 1.27%. In the case of `COc1ccc(N2CCN(c3nc(Cl)nc(N4CCOCC4)n3)CC2)cc1`, the “lipid storage change, negative = inhibition” value is 1.09% (inactive) and the cell number change is -11.2%. For `O=C(COC(=O)C1COc2ccccc2O1)Nc1cccc(Cl)c1` (stereo not drawn) the same measures were 3.3% (inactive) and -13.4%. Consider `O=C(NCc1cccc(Cl)c1)C1CCC(=O)N(CCN2CCOCC2)C1` (stereo not drawn), for which the “lipid storage change, negative = inhibition” value was 33% (inactive) and the cell number change is 19%.

Regarding `Cc1ccc(/C=N/N(C)C2=NS(=O)(=O)c3ccccc32)cc1`, the “lipid storage change, negative = inhibition” value is -1.35% (inactive) and the cell number change is 17.1%. On to `CCC(C)N(C(=O)Cn1nnc(-c2ccc(F)cc2)n1)C1CCS(=O)(=O)C1` (stereo not drawn), for which the “lipid storage change, negative = inhibition” value is 18.3% (inactive) and the cell number change was 8.11%. Take `Cc1ccc2c(c1)N(S(=O)(=O)c1ccc3c(c1)NC(=O)CC(=O)N3)CCO2`: the “lipid storage change, negative = inhibition” value is -11.8% (inactive) and the cell number change was 15%. For `COc1ccc(Cl)cc1NC(=O)NCC1CCN(Cc2cc(C)ccc2C)CC1` the same measures were -4.05% (inactive) and -15.2%.

As to `O=C(OCC(=O)N1CCCC1)c1c(Cl)ccc(Cl)c1Cl`, the Potency was 2.91 µM (active) and the cell number change is 9.01%. For `Cc1ccccc1NC(=O)CN(C)S(=O)(=O)c1ccc2c(c1)n(C)c(=O)c(=O)n2C`, the Potency is 18.4 µM (active) and the cell number change is 13.4%. `O=C(CC12CC3CC(CC(C3)C1)C2)Nc1c(F)cccc1F`: the “lipid storage change, negative = inhibition” value is -2.56% (inactive) and the cell number change was -17.2%.

Take `COc1ccc(Br)cc1S(=O)(=O)NCCCN1CCOCC1`: the “lipid storage change, negative = inhibition” value was 12.5% (inactive). On to `CC1CCCCC1NC(=O)CSc1nc2ccccc2[nH]1` (stereo not drawn), for which the “lipid storage change, negative = inhibition” value was 5.65% (inactive) and the cell number change was determined as 3.6%.
